High-throughput results deposited in PubChem by Broad Institute.
PglD inh: blocks C. jejuni PglD acetyltransferase activity; inhibition, % at 12.5 µM; purified PglD enzyme, DTNB colorimetric CoA detection; AID 602405; 0.098% of 360,000 active; in the data active means inhibition above about 16%, passing the limit was not always enough; inconclusive means no clear call, values can overlap the other calls
Glyco luc inh: N-linked glycosylation inhibition. D54 ERlucT glycosylation luciferase reporter, 24 h; percent of 100 nM tunicamycin response. reporter increase, % at 12.5 µM. 0.23% of 360,000 active;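 active means mean luciferase reporter signal, scaled so untreated is 0 and the glycosylation-blocking control 100, at or above a set limit in every replicate; inconclusive means mean reaches the limit but not every replicate does; inactive means mean below the limit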;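 further: luciferase carries N-glycosylation sites so blocking glycosylation raises the light; 0% = median of neutral control wells and 100% = median of 100 nM tunicamycin wells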
DENV2 CPE: protects cells from dengue virus 2 cytopathic effect | 1.7% of 350,000 active | DENV2-infected cells, cytopathic effect rescue, plate reader | CPE inhibition, % at 9.99 µM; in the data active means CPE inhibition above about 20%, passing the limit was not always enough; inconclusive means no clear call, values can overlap the other calls; tested in BHK-21 cells;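 further: 0% = median of neutral control wells and 100% = median of positive control wells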
Rtt109 HAT inh: C. albicans Rtt109 histone acetyltransferase inhibition | purified Rtt109/Vps75, ThioGlo CoA-SH fluorescence, 4 h | inhibition, % at 34.9 µM | 0.16% of 330,000 active;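 active means inhibition of at least 50% in every replicate; inconclusive means best replicate reaches 50% inhibition but some replicates fall short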
Target sequence (Q5AAJ8 whole entry, looked up): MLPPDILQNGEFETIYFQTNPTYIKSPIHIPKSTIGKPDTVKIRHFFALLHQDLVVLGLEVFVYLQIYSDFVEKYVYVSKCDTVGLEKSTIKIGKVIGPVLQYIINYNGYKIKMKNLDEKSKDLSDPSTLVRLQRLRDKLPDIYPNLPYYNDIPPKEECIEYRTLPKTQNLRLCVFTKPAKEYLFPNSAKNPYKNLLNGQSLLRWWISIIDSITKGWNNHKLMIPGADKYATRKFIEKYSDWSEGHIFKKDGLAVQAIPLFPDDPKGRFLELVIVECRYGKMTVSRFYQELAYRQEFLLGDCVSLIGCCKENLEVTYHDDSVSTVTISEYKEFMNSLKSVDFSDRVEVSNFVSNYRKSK
PglD confirm: blocks Campylobacter jejuni PglD acetyltransferase activity | Purified C. jejuni PglD, DTNB absorbance 412 nm | inhibition, % at 20 µM | shares compounds with PglD inh | AID 743156 | 320 tested, under 10 active;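 active means mean inhibition across replicates of at least 20% with every single replicate also at 20% or more; inconclusive means mean inhibition at least 20% but some replicate falls below 20%; inactive means mean inhibition under 20% and not all replicates reach it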;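 further: initial rate of CoA release by acetyl transfer from AcCoA to the UDP-4-amino sugar; 0% = median of neutral control wells and 100% = median of positive control wells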
Numbers without * were called inactive; ? = inconclusive; · = no result given. Many of the other results were omitted from the sample, so hits are more common in it than they were.

SMILES	PglD inh	Glyco luc inh	DENV2 CPE	Rtt109 HAT inh	PglD confirm
COC(=O)[C@]1(CCS(=O)(=O)c2ccccc2)N=C(c2ccc(OCCCO)cc2)O[C@@H]1c1ccccc1	-3	·	-1	·	·
C[C@@H]1CN([C@@H](C)CO)S(=O)(=O)c2ccc(C#Cc3cccc(F)c3)cc2O[C@H]1CN(C)C	4	·	-2	·	·
C[C@@H]1CN([C@H](C)CO)C(=O)Cc2cc(NS(=O)(=O)c3ccc(Cl)cc3)ccc2O[C@@H]1CN(C)Cc1ccc(C(=O)Nc2ccccc2N)cc1	·	·	-7	·	·
CCN(CC)C1CCN(C(=O)c2ccc(OC3CCN(C(=O)CCOC)CC3)cc2)C1 (centres undefined)	26*	-1	-8	·	5
C/C=C/c1ccc([C@@H]2[C@H](CO)N(CC3CCCC3)C23CN(S(=O)(=O)CC)C3)cc1	·	·	-6	·	·
O=C(OCC(=O)N1CCc2ccccc21)[C@@H]1CC(O)CN1S(=O)(=O)c1ccccc1[N+](=O)[O-] (some centres undefined)	0	2	?	1	·
O=S(=O)(NCC[C@@H]1CC[C@@H](NS(=O)(=O)c2ccccc2Cl)[C@H](CO)O1)c1ccc(F)cc1	0	·	?	·	·
Cc1ccc(N(CC(=O)NC(C)c2ccccc2)S(=O)(=O)c2c(C)noc2C)cc1 (centres undefined)	27*	0	-7	1	-5
C[C@H]1CN([C@@H](C)CO)C(=O)c2cc(NC(=O)CCC(F)(F)F)ccc2O[C@H]1CN(C)C(=O)Nc1ccccc1	-3	·	4	·	·
COC(=O)C(=N/Nc1ccccc1C(=O)OC)/C(C)=N/O	20*	0	-3	4	2
COC(=O)CN(n1cnnc1)S(=O)(=O)c1ccc(C)cc1	·	-1	·	-3	·
CC[C@@H]1C=C(C(=O)O)[C@H](c2ccc3c(c2)OCO3)N1S(=O)(=O)c1ccc(C)cc1	-4	1	16	-2	·
Cc1cc(N2CCOCC2)nc2ccc(NC(=O)CCC(=O)N3CCCCC3)cc12	24*	4	·	-4	-1
CCCCc1ccc(S(=O)(=O)NC(=O)C2(C)CCN2C(=O)CCc2cccs2)cc1 (centres undefined)	69*	1	-5	·	3
O=Cc1ccc(OCCN2CCCC2=O)cc1	44*	-3	5	5	-4
C[C@H](NC(N)=O)C(=O)Nc1ccc2c(c1)OCO2	22*	3	9	-3	3
c1ccc2c(c1)oc1c(Nc3ccc(CN4CCOCC4)cc3)ncnc12	20*	-10	·	2	1
COc1ccccc1-[n+]1c(C)cc(/C=C2\Sc3ccccc3N2C)cc1C	-14	-18	15	?	·
C[C@@H]1CN([C@@H](C)CO)C(=O)c2cc(C#CC3CCCCC3)cnc2O[C@@H]1CN(C)S(=O)(=O)c1ccc(F)cc1	-2	-3	4	·	·
Cc1noc(C)c1NC(=O)Nc1ccc2c(c1)C(=O)N([C@@H](C)CO)C[C@@H](C)[C@@H](CN(C)C(=O)NC(C)C)O2	1	·	-9	·	·
O=C(C[C@@H]1CC[C@H]2[C@@H](COC[C@H](O)CN2C(=O)C2CC2)O1)NCc1ccncc1	0	·	-1	·	·
COc1cccc(NC(=O)N2[C@@H]3CNC[C@H]2C3c2ccc(-c3cccc(OC)c3)cc2)c1 (some centres undefined)	·	·	-5	·	·
OC(CC#CCN1CCCCC1)(c1ccccc1)c1ccccc1	27*	-2	7	-19	-10
O=C(C[C@@H]1C=C[C@H](NC(=O)NC2CCCCC2)[C@@H](CO)O1)NCc1ccc(F)cc1	-2	·	3	·	·
CCOc1nc(-c2ccccc2)ccc1-c1noc(-c2cccs2)n1	21*	-1	·	-2	-9
SMILES	PglD inh	Glyco luc inh	DENV2 CPE	Rtt109 HAT inh	PglD confirm
COc1ccc2c3c(n(C)c2c1)[C@H](CO)N(Cc1cc(F)ccc1F)CC31CCN(C(C)=O)CC1	·	·	5	·	·
O=C(Nc1ccccc1F)N1CC(=O)N2[C@H](CO)[C@H](c3ccc(-c4ccccc4)cc3)[C@@H]2C1	·	·	-1	·	·
COC(=O)C1SCC2C(=O)N(Cc3ccc(F)cc3)CC(=O)N21 (centres undefined)	26*	0	·	-9	5
O=C(Nc1ccccc1C(=O)N1CCOCC1)C1CC(=O)N(C2CCCC2)C1 (centres undefined)	33*	2	·	5	-5
O=c1oc2ccccc2cc1-c1ccccc1	24*	1	7	10	-9
COc1cc2cc(CCCOC(=O)c3cc(OC)c(OC)c(OC)c3)oc(=O)c2cc1OC	6	4	-6	-1	·
CN(C)c1nc(OCC(=O)NC(C)(C)C)nc(N(C)C)n1	22*	0	·	2	1
COc1cc(C2=NOC(C(=O)NCc3cccnc3)C2)cc(OC)c1OC (centres undefined)	-5	3	19	3	·
C[C@@H]1CN([C@@H](C)CO)C(=O)c2cc(NC(=O)Nc3ccccc3)ccc2O[C@H]1CN(C)Cc1ccc(-c2ccccc2)cc1	1	·	-26	·	·
C/C(=N/NC(=O)c1cccs1)c1ccc(NC(=O)COc2ccc(Cl)cc2Cl)cc1	21*	40*	·	-2	0
CCN(Cc1cccc(OC)c1)CC1CCCN(CCc2cccc(OC)c2)C1 (centres undefined)	22*	-1	10	2	-14
C[C@@H]1CN([C@@H](C)CO)C(=O)c2cccc(N(C)C)c2O[C@@H]1CN(C)S(=O)(=O)c1cccs1	2	·	-3	·	·
COc1cccc(-c2ccc([C@H]3[C@H]4CN(CC5CC5)CCCCN4[C@H]3CO)cc2)c1	3	·	19	·	·
COc1ccccc1CNC(=O)c1cc2ccccc2oc1=O	32*	-3	8	-2	8
c1ccc2c(C(c3nnnn3-c3ccc4c(c3)OCCO4)N3CCCC3)ccnc2c1 (centres undefined)	·	·	10	·	·
COc1cccc(C(=O)Nc2ccc3c(c2)OC[C@@H](C)N(C)C[C@@H](C)[C@H](OC)CN(C)C3=O)c1	-1	·	-8	·	·
COc1ccccc1C(=O)Nc1ccc2c(c1)C(=O)N(C)C[C@@H](OC)[C@H](C)CN(C)[C@H](C)CO2	-2	·	-11	·	·
CC(C)(C)NC(=O)COC(=O)c1ccccc1Nc1ccc(SC(F)F)cc1	20*	-4	·	-2	?
CC(C)Cc1nc(N2CCN(C(=O)c3ccco3)CC2)c(C#N)c2c1CCC2	21*	-1	·	0	?
CCCNC(=O)N1C[C@H](C)[C@H](OC)CN(C)C(=O)c2ccc(NS(=O)(=O)CC(F)(F)F)cc2OC[C@@H]1C	0	·	4	·	·
COc1ccccc1-c1cn(CC[C@H]2CC[C@H](NC(=O)CCN3CCCCC3)[C@@H](CO)O2)nn1	-3	·	-6	·	·
CCOC(=O)C1CCCN(CCC(=O)Nc2ccc(Br)c(C)c2)C1 (centres undefined)	71*	3	?	-2	0
COc1ccc(NC(=O)N(C)C[C@@H]2OCCCC[C@@H](C)Oc3ccc(NC(=O)NC4CCCCC4)cc3C(=O)N([C@@H](C)CO)C[C@H]2C)cc1	-1	·	4	·	·
Cc1cc(NC(=O)Nc2ccccc2F)ccc1Br	40*	-11	-4	·	-1
O=C(NCc1cccnc1)C1CC(c2cccc(Br)c2)=NO1 (centres undefined)	23*	7	-4	17	-5
COc1ccc(CCCNC(=O)C2(C)Cc3c(-c4ccc5c(c4)OCO5)ccnc3O2)cc1 (centres undefined)	22*	22	0	·	0
CC(C)(C)C1CCc2[nH]c3ccccc3c(=O)c2C1 (centres undefined)	28*	11	·	4	-2
O=C(CSc1nnc(-c2ccncc2)n1Cc1ccccc1)Nc1nccs1	48*	0	·	1	2
